Measured values: PubChem BioAssay
Values joined by “and” are separate entries in the source; they are usually repeats but may differ in a detail not shown here. Equal values may be shown once. Results filed as inconclusive are left out. Active and inactive are the calls of the source. Unless noted, the limit is not given here; nearly all actives have AC50 up to about 26 µM.

Experiments:
[1] = compounds altering circadian rhythm period length – cell-based, LOPAC library, luminescence reporter (AID 2774; call rule not given here;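 also: values are relative to mean of DMSO wells on each plate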); details: circadian reporter cells, at 7 µM, actives lie on both sides
[2] = system: Hepatitis C virus NS3 helicase; assay: blockers of NS3h binding to ssDNA – biochemical, fluorescence polarization, LOPAC1280 library, primary screen (AID 687035; in the data active = inhibition above about 37%); details: Purified HCV NS3 helicase, Cy5-dT15 ssDNA binding fluorescence polarization; stronger effect = higher value; concentration not given here
[3] = compounds altering Cy5-DNA-NS3h complex signal – biochemical, LOPAC1280, artefact control for HCV NS3 helicase inhibitor project (AID 687037; call rule not given here); details: Cy5-DNA-NS3h complex fluorescence interference counterscreen
[4] = EMT-state selective cytotoxicity in co-culture – imaging, PC-3E GFP, TEM4-18 mCherry, primary screen (AID 1345086;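 active = compounds killing one labelled cell type while sparing the other, by normalised counts and ratio limits, not self-fluorescent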;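 as to all read-outs here: cells exposed to compound for 72 h before imaging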;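 as to red/green cell ratio (normalised): normalised mesenchymal count divided by normalised epithelial count so high means epithelial killing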); details: PC-3E GFP / TEM4-18 mCherry co-culture, imaging cell counts, at 1 µM; for red/green cell ratio (normalised): actives lie on both sides, counts scaled to control wells, 1 = unselective
[5] = viability loss in pontine glioma line – cell-based, SU-DIPG-XVII, MIPE5.0, CellTiter-Glo, qHTS, dose response (AID 1347060); details: CellTiter-Glo ATP luminescence;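 as to AC50: cells exposed to compound for 48 hours before viability readout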
[6] = viability loss in pontine glioma line – cell-based, SU-DIPG-XIII, MIPE4.0, CellTiter-Glo, qHTS, dose response (AID 1347061; cut-off not given, nearly all actives have AC50 up to about 37 µM;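 also: cells exposed to compound for 48 hours before readout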); details: CellTiter-Glo ATP luminescence
[7] = viability loss in pontine glioma line – cell-based, JHH-DIPG-1, MIPE4.0, CellTiter-Glo, qHTS, dose response (AID 1347062; cut-off not given, nearly all actives have AC50 up to about 27 µM); details: JHH-DIPG-1 viability, CellTiter-Glo ATP luminescence
[8] = viability loss in pontine glioma line – cell-based, SU-DIPG-IV, MIPE4.0, CellTiter-Glo, qHTS, dose response (AID 1347063; cut-off not given, nearly all actives have AC50 up to about 30 µM;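 also: compound exposure lasted 48 hours before the viability readout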); details: CellTiter-Glo ATP luminescence
[9] = viability loss in pontine glioma line – cell-based, SU-DIPG-XXV, MIPE5.0, CellTiter-Glo, qHTS, dose response (AID 1347065); details: CellTiter-Glo ATP luminescence;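 also: cells exposed to compound for 48 hours before ATP readout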
[10] = growth inhibition of DIPG cells – cell-based, MIPE4.0 library, CellTiter-Glo luminescence, qHTS (AID 1347066; cut-off not given, nearly all actives have AC50 up to about 30 µM;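 also: cells exposed to compound for 48 hours before readout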); details: SU-DIPG-VI viability, CellTiter-Glo ATP luminescence
[11] = JHH-DIPG-1 glioma cell viability, MIPE5.0 library, CellTiter-Glo luminescence, qHTS (AID 1347067); details: JHH-DIPG-1 glioma viability, CellTiter-Glo ATP luminescence;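 also: cells exposed to compound for 48 hours before readout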
[12] = growth inhibition of DIPG cells – cell-based, MIPE5.0 library, qHTS (AID 1347068; cut-off not given, nearly all actives have IC50 up to about 30 µM); details: SU-DIPG-XXV viability
[13] = viability loss with induced miR-34 in A549 – imaging, A549 dox-inducible miR-34, nuclei and caspase counts, primary screen (AID 1347080;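 active = compounds whose cell count with miR-34 switched on is under 0.7 times the count with it off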); details: A549 miR-34 inducible, Hoechst nuclei count, 48 h
[14] = blockers of cellular phospholipid synthesis – cell-based, LOPAC library, screen 4, primary screen (AID 1347384; call rule not given here); details: animal cells, phospholipid biosynthesis inhibition screen; at 10 µM
[15] = galactose survival enhancers in mitochondrial complex I cybrids – cell-based, galactose medium, ATP luminescence, primary screen (AID 1645843;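 active = z-score of at least 1.8 in each of two replicates, scored against plate mean and spread of sample wells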;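 also: positive z means more ATP and so rescue of galactose-driven cybrid death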); details: complex I mutant cybrid cells, 72 h, stronger effect = higher value
[16] = P. berghei load reduction in hepatocytes – cell-based, HepG2, luciferase luminescence, HepG2 viability, primary screen (AID 624349; in the data active = parasite load remaining mostly below about 12%, no sharp cut-off; inactive = mostly above about 10%;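 also: 100% = mean of DMSO negative control wells on the same plate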); details: P. berghei liver stage in HepG2, luciferase luminescence, concentration not given here; parasite load remaining: stronger effect = lower value; viability: measured here: HepG2 viability without parasites
[17] = viability loss in pontine glioma line – cell-based, SU-DIPG-XIII, MIPE5.0, CellTiter-Glo, qHTS, dose response (AID 1347064; cut-off not given, nearly all actives have AC50 up to about 23 µM;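 as to AC50: cells exposed to compound for 48 hours before the viability read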); details: CellTiter-Glo ATP luminescence
[18] = chitosan synthesis blockers in C. neoformans – flow cytometry, Cibacron Brilliant Red staining (AID 1347148; call rule not given here;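 also: compound exposure lasted three days at 37 degrees C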); details: Cryptococcus neoformans chitosan, stronger effect = lower value; at 10 µM unless noted
[19] = MELAS cybrid and Rieske KO viability enhancers – cell-based, MELAS cybrids, Rieske KO mouse fibroblasts, CellTiter-Glo, primary screen (AID 1508586;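 active = mean z-score across replicates of 1.96 or higher in either the MELAS or the Rieske mutant cell line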;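 also: z relative to plate mean and SD of compound and empty wells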); details: low glucose
[20] = target: Mitogen-activated protein kinase 7 (Homo sapiens) (UniProt Q13164); assay: Gal4-ERK5 driven luciferase induction – cell-based, HTS, primary screen (AID 1508626;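 active = luciferase signal above three times the same-plate solvent-only control wells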;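 also: luciferase driven by Gal4-ERK5 fusion binding five Gal4 sites before minimal TATA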); details: HeLa Gal4-ERK5 transactivation, 18 h, at 5 µM, stronger effect = higher value
Mitogen-activated protein kinase 7 (Homo sapiens), sequence (Q13164 whole entry, looked up, the tested form may be a part): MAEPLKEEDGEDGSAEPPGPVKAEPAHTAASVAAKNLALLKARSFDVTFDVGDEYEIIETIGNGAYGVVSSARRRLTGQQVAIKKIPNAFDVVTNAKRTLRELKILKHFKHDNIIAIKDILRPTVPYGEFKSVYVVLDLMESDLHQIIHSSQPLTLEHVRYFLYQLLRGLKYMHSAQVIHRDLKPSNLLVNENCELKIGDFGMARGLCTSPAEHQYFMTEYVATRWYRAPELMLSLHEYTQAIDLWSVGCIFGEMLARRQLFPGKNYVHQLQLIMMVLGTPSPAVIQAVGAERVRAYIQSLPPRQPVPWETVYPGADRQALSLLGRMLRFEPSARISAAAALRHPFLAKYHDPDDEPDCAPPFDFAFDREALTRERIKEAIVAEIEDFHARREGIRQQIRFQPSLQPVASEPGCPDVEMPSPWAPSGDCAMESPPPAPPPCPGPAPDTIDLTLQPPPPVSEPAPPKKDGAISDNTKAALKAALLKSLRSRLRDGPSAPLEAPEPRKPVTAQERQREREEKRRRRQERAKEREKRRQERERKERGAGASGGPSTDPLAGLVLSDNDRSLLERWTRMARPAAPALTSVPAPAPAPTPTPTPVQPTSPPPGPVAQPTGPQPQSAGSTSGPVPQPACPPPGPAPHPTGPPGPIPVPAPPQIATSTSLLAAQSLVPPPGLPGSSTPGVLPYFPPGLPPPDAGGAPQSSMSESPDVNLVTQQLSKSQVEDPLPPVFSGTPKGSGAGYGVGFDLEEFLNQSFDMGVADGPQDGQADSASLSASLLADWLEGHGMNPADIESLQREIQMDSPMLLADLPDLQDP

[21] = target: NAD(+) hydrolase SARM1 (Homo sapiens) (UniProt Q6SZW1); assay: blocking NAD cleavage by SARM1 SAM-TIR – cell lysate, NAD-Glo luminescence (AID 1508614;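 active = compound whose remaining NAD level is above about 45 nM, limit read from the data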;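 also: higher remaining NAD means stronger inhibition of SARM1 NADase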); details: SAM-TIR HEK293T lysate NADase, at 1 µM, stronger effect = higher value
NAD(+) hydrolase SARM1 (Homo sapiens), sequence (Q6SZW1 whole entry, looked up): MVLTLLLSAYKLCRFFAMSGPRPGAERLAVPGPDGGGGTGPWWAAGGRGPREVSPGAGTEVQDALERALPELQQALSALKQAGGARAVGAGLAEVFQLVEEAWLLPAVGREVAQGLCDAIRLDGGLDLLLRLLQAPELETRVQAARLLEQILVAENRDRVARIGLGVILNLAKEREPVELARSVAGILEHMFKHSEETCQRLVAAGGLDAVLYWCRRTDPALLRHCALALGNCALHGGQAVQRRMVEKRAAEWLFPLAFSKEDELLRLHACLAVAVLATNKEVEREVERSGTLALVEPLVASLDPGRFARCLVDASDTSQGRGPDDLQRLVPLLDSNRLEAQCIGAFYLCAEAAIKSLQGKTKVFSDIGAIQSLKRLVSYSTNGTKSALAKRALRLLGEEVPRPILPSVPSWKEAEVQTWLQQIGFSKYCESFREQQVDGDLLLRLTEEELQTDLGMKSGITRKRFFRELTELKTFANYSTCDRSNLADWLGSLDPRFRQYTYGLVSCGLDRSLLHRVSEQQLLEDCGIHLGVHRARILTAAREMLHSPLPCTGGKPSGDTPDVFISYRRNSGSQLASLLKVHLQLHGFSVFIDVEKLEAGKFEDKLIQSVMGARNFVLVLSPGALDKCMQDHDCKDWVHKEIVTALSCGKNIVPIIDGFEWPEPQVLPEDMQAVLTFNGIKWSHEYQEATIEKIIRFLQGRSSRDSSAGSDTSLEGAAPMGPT

[22] = measured here: epithelial PC-3E GFP cell survival
[23] = measured here: mesenchymal TEM4-18 mCherry cell survival
[24] = stronger effect = lower value, cell number ratio, induced over uninduced
[25] = measured here: relative caspase fold change +Dox/-Dox
[26] = measured here: total cells with miR-34 induction, stronger effect = lower value
[27] = measured here: total cells without miR-34 induction

## CCCCS(=N)(=O)CCC(N)C(=O)O (stereo not given)
[1]
  period change: -0.105 h (inactive)
[2]
  inhibition: 1% (inactive)
[3]
  fluorescence ratio (interference): 1 (inactive)
[4]
  red/green cell ratio (normalised): 0.93 (inactive)
[4]; [22]
  normalised cell number: 0.89
[4]; [23]
  normalised cell number: 0.83
[5]
  outcome: inactive
[6]
  outcome: inactive
[7]
  outcome: inactive
[8]
  outcome: inactive
[9]
  outcome: inactive
[10]
  outcome: inactive
[11]
  outcome: inactive
[12]
  outcome: inactive
[13]; [24]
  fold change: 0.991 (inactive)
[13]; [25]
  fold change: 1.82
[13]; [26]
  cell count: 9560
[13]; [27]
  cell count: 9650
[14]
  outcome: inactive
[15]
  z-score: -0.42 (inactive)

## Cc1coc2c1C(=O)C(=O)c1c-2ccc2c1CCCC2(C)C
[16]
  parasite load remaining: 23.1% (inactive)
  viability: 97.5%
[4]
  red/green cell ratio (normalised): 1.04 (inactive)
[4]; [22]
  normalised cell number: 0.67
[4]; [23]
  normalised cell number: 0.7
[5]
  AC50: 5.9 µM (active)
[6]
  outcome: inactive
[8]
  AC50: 3.32 µM (active)
[17]
  AC50: 5.9 µM (active)
[9]
  AC50: 16.6 µM (active)
[11]
  AC50: 7.42 µM (active)
[12]
  outcome: inactive
[13]; [24]
  fold change: 1.17 (inactive) and 1.16 (inactive) and 1.64 (inactive)
[13]; [25]
  fold change: 1.11 and 0.52 and 0.868
[13]; [26]
  cell count: 934 and 1820 and 2140
[13]; [27]
  cell count: 800 and 1570 and 1300
[18]
  fold fluorescence: 3.12 [at 169.9 µM] (inactive)
[19]; MELAS cybrid survival, CellTiter-Glo 48 h, stronger effect = higher value
  z-score: 0.593 (inactive) and 0.0182 (inactive)
[19]; Rieske KO mouse fibroblast survival, CellTiter-Glo 72 h
  z-score: 0.381 and 0.81
[20]
  luciferase signal: 32 AU (inactive)
[15]
  z-score: -1.64 (inactive)

## N[C@@H](CC(=O)N1CCn2c(nnc2C(F)(F)F)C1)Cc1cc(F)c(F)cc1F
[16]
  parasite load remaining: 48.9% (inactive)
  viability: 95.5%
[4]
  red/green cell ratio (normalised): 1.25 (inactive)
[4]; [22]
  normalised cell number: 0.94
[4]; [23]
  normalised cell number: 1.18
[6]
  outcome: inactive
[7]
  outcome: inactive
[17]
  outcome: inactive
[9]
  outcome: inactive
[10]
  outcome: inactive
[11]
  outcome: inactive
[12]
  outcome: inactive
[21]
  remaining NAD: 10 nM (inactive)
[20]
  luciferase signal: 92 AU (inactive)
